NS1 function inh – inhibitors of influenza NS1 protein function; Potency, µM (highest dose often 46.1 µM), inactives show at the top dose activity, positive = more growth; 0.4% of 270,000 active; AID 2326; also: potency is read from the fitted curve at half-maximal effect; actives are rising curves; nearly all actives have a fitted effect of over 50% in size
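A cell-based growth assay was used: compounds that relieve NS1-induced slow growth of budding yeast raise OD600. Assay medium was yeast nitrogen base with ammonium sulphate and -URA supplement, pH 6.0, with 2% galactose.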
Shiga inhibitor – inhibitors of Shiga toxin in Vero cells; Vero cells, Shiga toxin protein synthesis inhibition reporter; inhibition, % at 38.7 µM; 9.2% of 290,000 active; in the data active = inhibition mostly above about 28%, no sharp cut-off; inactive = mostly below about 43%; also: 0% is about no effect
SARS PLpro yeast – blocks SARS-CoV papain-like protease in a yeast assay | S. cerevisiae expressing SARS-CoV PLpro, growth rescue | Potency, µM (series often up to 32.9 µM), inactives show top-dose activity, positive = growth rescue, hits mostly activators | 0.19% of 330,000 active; also: potency is read from the fitted curve at half-maximal effect; 0% is about no effect; nearly all actives have a fitted effect of over 55% in size
CHX counter – affects cycloheximide protein synthesis inhibition readout, counter-screen. cell reporter, cycloheximide protein synthesis inhibition counterscreen. AID 2314. max response, %. 12% of 300,000 active; in the data active = max response mostly above about 13%, no sharp cut-off; inactive = mostly below about 14%; also: read at 38.3 µM for the half of the compounds with a filed dose; 0% is about no effect
* = called active by the depositor. In the library only some 12% were active in any assay of this set; here they are far more common. Unless noted, calls follow the shape of the full dose curve.

How did CC(=O)c1ccc(NC(=O)C2(c3ccccc3)CCOCC2)cc1 do in these assays?
NS1 function inh: -24.0%; Shiga inhibitor: 111.8*; SARS PLpro yeast: 2.3%; CHX counter: 36.6*

Results for Cc1ccc(OCC(=O)N2CCCCCCC2)cc1 ?
NS1 function inh: -2.4%; Shiga inhibitor: 60.9; SARS PLpro yeast: 2.8%; CHX counter: 15.9*

Results for CCN1C(=O)N(CC)C2C1N(CO)C(=O)N2CO (configuration not stated) ?
Shiga inhibitor: 35.0; SARS PLpro yeast: -9.1%; CHX counter: 0.5

How did COc1ccc(NC(=O)Nc2ccc(F)cc2F)cc1 do in these assays?
Shiga inhibitor: 67.7*; SARS PLpro yeast: -0.5%; CHX counter: 38.0*

How did COc1cccc(CN2CCSCC2)c1 do in these assays?
NS1 function inh: -4.4%; Shiga inhibitor: -7.0; SARS PLpro yeast: -4.4%; CHX counter: -7.5

Results for CCN(C(=O)COC(=O)c1ccc(C)c(S(=O)(=O)N2CCOCC2)c1)C1CCS(=O)(=O)C1 (configuration not stated) ?
SARS PLpro yeast: -3.8%

Results for COc1cc(C2Nc3ccccc3C(=O)N2c2ccc3c(c2)OCCO3)ccc1OCC(C)C (configuration not stated) ?
NS1 function inh: 4.7%; Shiga inhibitor: 61.2*; SARS PLpro yeast: -3.1%; CHX counter: 31.2*

Results for Cc1cc2c(s1)c1cnn(Cc3cccc(Cn4ncc5c6sc(C)cc6n(C)c5c4=O)c3F)c(=O)c1n2C ?
Shiga inhibitor: -1.3; CHX counter: -4.2

What do the screens show for `COc1ccc(C(=O)COC(=O)c2sccc2C)cc1OC`?
SARS PLpro yeast: 3.2%

Results for O=C(CCC(=O)N1CCOCC1)Nc1nnc(C2CCCCC2)s1 ?
NS1 function inh: 7.8%; Shiga inhibitor: 5.9; SARS PLpro yeast: 13.3%; CHX counter: 7.0

Results for COc1ccc(NCc2ccc(OC)c(OC)c2)cc1 ?
NS1 function inh: -3.3%; Shiga inhibitor: 17.0; SARS PLpro yeast: 4.9%; CHX counter: 15.1

What do the screens show for `Cn1ncc([N+](=O)[O-])c1C(=O)Nc1cccc2ccccc12`?
NS1 function inh: 5.1%; Shiga inhibitor: -25.0; SARS PLpro yeast: -0.9%; CHX counter: -4.2

What do the screens show for `CCOc1cccc(C(=O)Nc2ccc(N(CC)CC)cc2)c1`?
NS1 function inh: -7.0%; Shiga inhibitor: 15.3; SARS PLpro yeast: -2.4%; CHX counter: 16.4

What do the screens show for `CC(C)c1cc(C(=O)Nc2cc(Cl)ccc2O)no1`?
NS1 function inh: -100.1%; Shiga inhibitor: 142.8*; SARS PLpro yeast: inconclusive; CHX counter: 67.9*

How did CC(=O)Nc1ccc(N/C(C)=C/C(=O)c2cccnc2)cc1 do in these assays?
NS1 function inh: 19.5%; Shiga inhibitor: -10.2; SARS PLpro yeast: -20.0%; CHX counter: -6.8

How did COc1c(Cl)cccc1-c1cn2ccc(C)cc2n1 do in these assays?
NS1 function inh: -36.3%; Shiga inhibitor: 80.6*; SARS PLpro yeast: -13.6%; CHX counter: 42.0*

What do the screens show for `CCc1cc2c(=O)c(-c3nc4ccccc4n3C)coc2c(CN2CCCCC2C)c1O` (configuration not stated)?
NS1 function inh: 0.6%; Shiga inhibitor: -8.6; SARS PLpro yeast: -0.7%; CHX counter: -1.3

What do the screens show for `CSCCC(C(=O)Nc1ccc2c(c1)OCO2)N1C(=O)c2ccccc2C1=O` (configuration not stated)?
NS1 function inh: -7.2%; Shiga inhibitor: 4.3; SARS PLpro yeast: -0.7%; CHX counter: -2.1

Results for CCC(=O)c1ccc(NC(C)=O)cc1O ?
NS1 function inh: -1.3%; Shiga inhibitor: 22.0; SARS PLpro yeast: -1.1%; CHX counter: 1.6

How did CC(C)(C)c1ccc(C(=O)Nc2nnc(Cc3c[nH]c4ccccc34)s2)cc1 do in these assays?
NS1 function inh: 1.9%; Shiga inhibitor: 13.4; SARS PLpro yeast: 8.5%; CHX counter: 12.4

How did COc1cccc(NC(=O)c2cccc(Cl)c2)c1 do in these assays?
SARS PLpro yeast: 4.6%

Results for Cc1nc2ccccc2cc1OCc1ccccc1 ?
NS1 function inh: -117.3%; Shiga inhibitor: 21.8; SARS PLpro yeast: -1.5%; CHX counter: 45.6*

What do the screens show for `COc1ccc2oc(=O)c(C(=O)N3CCN(c4ccccc4)CC3)cc2c1`?
NS1 function inh: -16.8%; Shiga inhibitor: 78.0; SARS PLpro yeast: 3.4%; CHX counter: 19.2*

What do the screens show for `O=S(=O)(NCc1cn2ccsc2n1)c1cccs1`?
NS1 function inh: 10.1%; Shiga inhibitor: 20.6; SARS PLpro yeast: 4.8%; CHX counter: 23.4*

How did O=C(c1ccccc1)N1N=C(c2ccccc2)CC1c1ccccc1 (configuration not stated) do in these assays?
NS1 function inh: -0.6%; Shiga inhibitor: 12.8; SARS PLpro yeast: -1.3%; CHX counter: -2.7

What do the screens show for `CCOC(=O)c1cc2c(=O)n3cccc(C)c3nc2n(Cc2ccco2)c1=NC(=O)c1cccnc1`?
NS1 function inh: inconclusive; Shiga inhibitor: 32.8*; SARS PLpro yeast: 0.9%; CHX counter: 6.4

How did O=C1OCC(CO)(CO)N=C1NNc1cc(Cl)ccc1Cl do in these assays?
NS1 function inh: -84.7%; Shiga inhibitor: -2.4; SARS PLpro yeast: -0.3%; CHX counter: -2.3

Results for COc1ccc2[nH]cc(C(=O)NCCc3ccccc3)c(=O)c2c1 ?
NS1 function inh: 29.3%; Shiga inhibitor: 28.5*; SARS PLpro yeast: -9.6%; CHX counter: 20.3

Results for C/C(=C\C(=O)c1ccc(F)cc1)NCc1ccc2c(c1)OCO2 ?
NS1 function inh: -6.7%; Shiga inhibitor: 14.8; SARS PLpro yeast: 0.6%; CHX counter: 5.6

What do the screens show for `CCCCN1C(=O)c2ccc(C(=O)Nc3cccc(C)c3C)cc2C1=O`?
NS1 function inh: 3.1%; Shiga inhibitor: 4.3; SARS PLpro yeast: 2.2%; CHX counter: -2.5

What do the screens show for `O=C(/C=C/c1ccc2c(c1)OCO2)Nc1nc2ccccc2s1`?
NS1 function inh: 2.0%; Shiga inhibitor: 62.2*; SARS PLpro yeast: 13.8%; CHX counter: 40.8*

What do the screens show for `CCOc1ccc(S(=O)(=O)Nc2cc(NS(=O)(=O)c3ccc(OCC)cc3)cc(C(=O)O)c2)cc1`?
SARS PLpro yeast: 0.7%

What do the screens show for `Cc1ccc(C(=O)Nc2ccc(F)cc2)o1`?
NS1 function inh: -2.3%; Shiga inhibitor: 32.3*; SARS PLpro yeast: -8.6%; CHX counter: 20.3

What do the screens show for `C(=N\Nc1nc(Nc2ccccc2)nc(N2CCOCC2)n1)/c1c[nH]c2ccccc12`?
NS1 function inh: -42.3%; Shiga inhibitor: 20.1; SARS PLpro yeast: -6.2%; CHX counter: 20.9*

What do the screens show for `COc1ccc(Cc2nc(-c3ccc(Br)o3)no2)cc1OC`?
NS1 function inh: -52.1%; Shiga inhibitor: 52.4; SARS PLpro yeast: -1.9%; CHX counter: 18.3*

How did COc1cccc(/C=N/Nc2nccnc2Cl)c1O do in these assays?
NS1 function inh: -61.5%; Shiga inhibitor: 34.1; SARS PLpro yeast: -6.1%; CHX counter: 13.2*

How did C/C(=N/NC(=O)c1cccc(Br)c1)C1CC2CCC1C2 (configuration not stated) do in these assays?
NS1 function inh: -8.4%; Shiga inhibitor: 37.8; SARS PLpro yeast: -5.5%; CHX counter: 47.4*

How did Cc1nc(C(=O)N/N=C/c2[nH]ncc2Br)cs1 do in these assays?
NS1 function inh: -0.7%; Shiga inhibitor: 44.9; SARS PLpro yeast: -0.9%; CHX counter: 34.8*

How did O=C(Cc1ccc(Br)cc1)Nc1ncc([N+](=O)[O-])s1 do in these assays?
NS1 function inh: -30.3%; Shiga inhibitor: 95.5*; SARS PLpro yeast: -5.1%; CHX counter: 67.6*

Assay outcomes as filed in PubChem.
